This is a sample that favours compounds with a hit; in the whole collection about 8.3% have one here.
Giardia FBPA inh: inhibitors of Giardia lamblia fructose-1,6-bisphosphate aldolase. purified Giardia FBPA. Potency, µM (top dose mostly 59.6 µM), for the others: at the highest dose activity, negative = inhibition, most hits filed as inhibitors. 0.71% of 290,000 active; note: potency is the fitted concentration of half-maximal effect; nearly all actives have a fitted effect of over 55% in size
Target sequence (A8B2U2 whole entry, looked up): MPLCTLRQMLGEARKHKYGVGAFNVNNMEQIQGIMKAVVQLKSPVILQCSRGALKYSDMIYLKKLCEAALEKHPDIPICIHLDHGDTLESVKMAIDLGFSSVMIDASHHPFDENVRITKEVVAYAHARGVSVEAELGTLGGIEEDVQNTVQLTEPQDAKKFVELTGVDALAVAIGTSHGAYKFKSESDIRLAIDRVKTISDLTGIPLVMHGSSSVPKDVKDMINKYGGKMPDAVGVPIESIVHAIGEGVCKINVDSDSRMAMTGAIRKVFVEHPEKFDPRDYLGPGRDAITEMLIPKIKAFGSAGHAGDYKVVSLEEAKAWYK
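40 nM FBPA preincubated 10 min at RT with compound (up to 57.5 uM final), then substrate plus GAPDH/TPI/NAD/arsenate coupling and diaphorase/resazurin added. Fluorescence read after 20 min at RT, 525/598 nm.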
Marburg entry inh: inhibitors of Marburg virus binding or cell entry | Marburg virus pseudotyped entry inhibition, cell reporter | Potency, µM (series often up to 37.8 µM), without a hit: top-dose activity change, negative = inhibition, most hits filed as inhibitors | 1.8% of 300,000 active | AID 540276; calls by dose curve; tested in HEK293 cells; note: potency is the fitted concentration of half-maximal effect
HCV inhibitor: inhibitors of hepatitis C virus infection | Huh7.5.1 HCVcc-Cre infection, luciferase reporter, 44 h | Potency, µM (top dose mostly 41.8 µM), for inactives: at the highest dose activity change, negative = inhibition, usual class: inhibitors | 3.4% of 340,000 active; note: potency is the fitted concentration of half-maximal effect
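Cells (1,000/well) were plated 4 h before compound, then infected with HCVcc-Cre virus (~0.5 moi). After 44 h further culture, infection was read as luciferase luminescence following a 15 min substrate incubation at room temperature.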
FMDV antiviral: blocks foot and mouth disease virus. FMDV antiviral cell-based qHTS. Potency, µM (titrated, usually from 57.9 µM), without a hit: at the top dose activity change, negative = inhibition, actives largely listed as inhibitors. 1.2% of 410,000 active; calls by dose curve; tested in HEK293T cells; note: read-out not given here; potency is the fitted concentration of half-maximal effect; nearly all actives have a fitted effect of over 45% in size
LASV entry inh: blocks Lassa virus binding to or entry into cells | Potency, µM (doses to about 37.9 µM), for the others: top-dose activity change, negative = inhibition, actives largely listed as inhibitors | AID 540256 | 1.2% of 300,000 active | Lassa virus pseudotype entry inhibition, cell reporter; calls by dose curve; tested in HEK293 cells; note: potency is the fitted concentration of half-maximal effect; nearly all actives have a fitted effect of over 50% in size
HCMV antiviral: human cytomegalovirus inhibition. AID 1259415. 4.5% of 410,000 active. HFF cells, HCMV-luciferase reporter, 72 h; active compounds read low. activity change, negative = inhibition, % at 57.5 µM; in the data active = activity change below about -60%; inconclusive = no clear call, values can overlap the other calls; inactive = above about -39%
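Steps: HFFs plated, 16 h 37C; compounds added; HCMV-luciferase added to MOI 1 PFU/cell; 72 h 37C; OneGlo reagent, 5 min room temperature; luminescence read, normalized to controls.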
Numbers without * were called inactive; ? = inconclusive; / = no result given; [ ] = another dose, or the depositor's remark. Unless noted, calls come from the whole dose curve; as a rule, active = well fitted curve in the direction sought with a large enough effect; inconclusive = small, poorly fitted or top-dose-only effect, or another doubt; inactive = no such curve, though single readings can be large; an effect the other way counts as inactive or inconclusive. % is set by controls: 0 for no effect and ±100 for the full control effect.

SMILES | Giardia FBPA inh | Marburg entry inh | HCV inhibitor | FMDV antiviral | LASV entry inh | HCMV antiviral
O=C1C[C@@H](O)[C@@H](O)[C@H]2[C@@H]3C(=O)N(Cc4ccccc4)C(=O)[C@@H]3CC[C@H]12 | 1.1%[12.9 µM] | / | / | / | / | /
Cc1ccccc1-c1ccc2ncnc(N3CCOCC3)c2c1 | 1.3% | / | / | 0.0% | / | /
CC(C)Oc1ccc(CCC(=O)N/N=C/c2ccncc2)cc1 | 3.4% | 0.8%[46.1 µM] | -16.6% | 3.0% | 1µM* | -6.2
CCCN(CCC)C(=O)c1cc2c(=O)[nH]c3ccc(C)cc3c2s1 | 0.9% | -29.2% | 11.2µM* | -19.9% | ? | 2.4
COc1ccc(CCNC(=S)Nc2ccc(C)cc2C)cc1 | 7.6% | 21.8% | ? | 15.6% | -1.3% | -75.5*
CCc1ccc(C(=O)c2cn(CC(=O)Nc3ccc(Cl)cc3)c3cc4c(cc3c2=O)OCO4)cc1 | / | 4.47µM* | / | 0.0% | ? | 13.4
O=C(O)c1ccc(N/N=C/c2c(F)cccc2Cl)cc1 | 0.0% | / | -10.2% | 31.6µM* | / | ?
O=C1/C(=C/c2ccccc2)CCC1C1CCCC1 (centres undefined) | 1.0% | ? | 6.0% | 22.2% | ? | -33.6
Fc1cccc2sc(Nc3nnc(-c4ccco4)o3)nc12 | ? | ? | 2.9% | -12.1% | ? | 13.5
O=C(/C=C/c1ccccc1Cl)NNC(=O)c1ccncc1 | / | / | -3.4% | -12.4% | / | -4.1
CCc1ccc(NC(=O)Cn2c(=O)n(CCC(=O)NCCc3ccc(OC)c(OC)c3)c(=O)c3ccccc32)cc1 | / | 7.2%[46.1 µM] | / | 6.5% | -2.9%[46.1 µM] | -0.8
Nn1c(SC/C=C/c2ccccc2)nnc1-c1ccncc1 | -28.6% | 21.6% | 14.9% | -23.7% | -19.6% | -68.9*
Cc1ccc(S(=O)(=O)N2C[C@H]3n4c(=O)ccc(=O)n4C[C@H](OC(=O)NCc4ccccc4F)[C@@]3(O)C2)cc1 | / | / | / | 20µM* | / | -102.0*
CN(C)Cc1cc(C(C)(C)c2cc(CN(C)C)c(O)c(CN(C)C)c2)cc(CN(C)C)c1O | -3.3% | 11.6µM* | 7.8% | 11.9% | ? | 12.4
COc1ccc(C(=O)NNC(=O)c2ccc3ccccc3n2)cc1 | / | ? | ? | -21.4% | ? | -88.5*
CC(=O)c1cccc(NC(=O)c2sc(-n3nc(C)c(CCC(C)C)c3C)nc2C)c1 | / | -12.8%[46.1 µM] | / | -2.3% | -0.6%[46.1 µM] | -25.4
O=C(Nc1cccc(C(F)(F)F)c1)Nc1cc(Cl)ccc1C(=O)O | 0.6% | / | / | / | / | /
CCCn1ccc2c(OCC(=O)Nc3ccccc3C(=O)OCC)cccc2c1=O | / | / | / | ? | -19.4%[46.1 µM] | 8.5
CC(=O)Nc1ccc2c(=O)n(-c3ccccc3)sc2c1 | / | / | / | 13.8% | / | -75.4*
COc1cc2cnc(-c3ccccc3)c(-c3ccc([N+](=O)[O-])cc3)c2cc1OC | / | / | 3.3% | 4.9% | / | -26.8
COc1cccc(CNC(=O)c2cc(-c3ccc(Cl)cc3)n[nH]2)c1 | / | / | / | -0.8% | 17.6%[46.1 µM] | -13.6
CC(C)(C)OC(=O)[C@H](CCCCN)NC(=O)c1nc[nH]c1C(=O)N[C@@H](CCCCN)C(=O)OC(C)(C)C | / | / | 4.9% | -3.0% | / | -13.4
Cc1ccc(NC(=O)C2CCN(c3ncnc4sc(C)c(C)c34)CC2)cc1S(=O)(=O)N(C)C | / | ? | 10µM* | ? | -16.9% | ?
O=C(COC(=O)c1ccccc1)Nc1ncc([N+](=O)[O-])s1 | / | -17.6% | -1.3% | 11.4% | ? | -8.7
Cc1csc2c(NC3CCN(Cc4ccccc4)CC3)ncnc12 | 3.7% | 2.82µM* | ? | -14.5% | -13.7%[46.1 µM] | -18.2
SMILES | Giardia FBPA inh | Marburg entry inh | HCV inhibitor | FMDV antiviral | LASV entry inh | HCMV antiviral
CCc1ccc(OCC(=O)N(Cc2ccc(C)o2)C2CCS(=O)(=O)C2)cc1 (centres undefined) | / | 14.5%[46.1 µM] | / | -13.5% | -4.2%[46.1 µM] | -39.0
O=C(CC1(O)C(=O)N(CCc2ccccc2)c2ccc(Br)cc21)c1ccccc1 (centres undefined) | / | ? | / | -0.3% | -16.8%[46.1 µM] | -27.5
O=C(c1ccc(Cl)cc1)C1CCCN(Cc2ccc3c(c2)OCCO3)C1 (centres undefined) | -0.8% | ? | -26.3% | -18.6% | -19.8% | -20.8
COc1ccccc1NC(=S)N(Cc1ccco1)Cc1cc2ccc(C)c(C)c2[nH]c1=O | -3.9% | 11.2µM* | ? | -21.7% | ? | ?
CN1/C(=C\C(=S)NC(=O)c2cccc(Br)c2)C(C)(C)c2ccccc21 | 3.5% | ? | 11.2µM* | ? | -1.1% | -95.6*
CC(C)C(=O)Nc1nnc(SCc2cc(=O)n3ccccc3n2)s1 | / | / | / | -5.1% | 14.5%[46.1 µM] | -10.1
CCOC(=O)c1ccc(NC(=O)c2nc[nH]c2C(=O)NC)cc1 | -13.7% | / | ? | -6.6% | / | 6.2
CCOC(=O)c1c(C)n(C)c2cc(Br)c(C)cc12 | 4.0% | -11.7% | 8.91µM* | / | 15.1% | -34.4
O=C(CSc1ccc(C(F)(F)F)cn1)Nc1ccccc1 | 3.6% | 12.2% | 22.0% | -6.2% | 4.8% | -7.2
COc1ccc2[nH]c(-c3ccccc3)cc2c1 | -10.9% | 8.91µM* | -28.1% | 19.1% | -26.6% | -36.1
N#CC1=C(N)OC2=C(C(=O)CC(c3ccco3)C2)C1c1ccc(OCc2c(F)cccc2Cl)cc1 (centres undefined) | / | ? | ? | -24.8% | ? | 8.0
COc1cc2cnc(-c3ccccc3)c(-c3cc(OC)c(OC)c(OC)c3)c2cc1OC | / | / | 12.6µM* | -20.1% | / | 17.1
CCOCCc1nn2c(=O)cc(COC(=O)c3ccccc3OC)nc2s1 | / | / | / | -9.9% | -18.8%[46.1 µM] | -1.4
CCOC(=O)c1c(NC(=O)CSc2cn(CCNC(=O)c3c(F)cccc3F)c3ccccc23)sc2c1CCCC2 | / | -3.1%[46.1 µM] | / | -16.6% | -21.9%[46.1 µM] | -4.9
CC1(C)C[C@H]2C3=CCC4[C@@]5(C)CC[C@H](O)[C@@](C)(CO)C5CC[C@@]4(C)[C@]3(C)C[C@@H](O)[C@@]2(CO)[C@@H](O)[C@@H]1O (some centres undefined) | / | / | 3.8% | -17.6% | / | -73.1*
CCN(CCCNC(=O)Cn1ncc2c(=O)oc3ccccc3c21)c1cccc(C)c1 | -22.4% | 3.9% | 12.6µM* | ? | / | -24.5
CCc1ccc(C(=O)NC(Cc2c[nH]c3ccccc23)C(=O)OCC(=O)c2ccc(Br)cc2)cc1 (centres undefined) | / | / | / | 30.8% | -23.4%[46.1 µM] | 0.0
CCOC(=O)c1ccccc1NC(=O)N1CCOc2ccc(Cl)cc21 | / | / | / | -28.9% | 7.8%[46.1 µM] | -60.6*
CCc1ccc(N/C(SCc2cccc(F)c2)=C(/C#N)C(=O)NCc2ccco2)cc1 | -10.2% | 20.6µM* | 17.9% | -5.8% | ? | 5.3
COc1cc(C2C(C(=O)Nc3ccccc3)=C(C)Nc3nnnn32)cc(OC)c1OC (centres undefined) | / | 22.2%[46.1 µM] | / | 5.6% | -1.0%[46.1 µM] | -105.9*
CCC1(C)CC(CCNS(=O)(=O)c2ccc(C)cc2)(c2ccc(C)cc2)CCO1 (centres undefined) | -0.4% | ? | 2.8% | 12.3% | ? | 3.5
O=C(c1csnn1)N1CCC2(CCCN(c3ccccn3)C2)CC1 | -11.0% | / | / | -2.4% | / | /
CCOC(=O)c1c(C)n(-c2ccccc2)c2ccc(OC(=O)c3ccccc3NC(=O)C(C)(C)C)cc12 | / | / | / | ? | 2.5%[46.1 µM] | -93.5*

Screens (PubChem)
